Shown is part of a subset that was picked to be rich in the strongest signals.
Legend:
Test in all cases: glycan array binding signal (z-score within array); higher = stronger binding
Details in all cases: glycan notation: IUPAC condensed, linker removed
[1] = target: Fuc(a1-2)Gal(b1-3)GalNAc
Procedure, shortened: (§1)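 Glycan array binding is given as a within-array Z-score, which can be read as non-binding when negative. The arrays, 3228 of them, came from the Consortium for Functional Glycomics database and were retained only where the protein sequence was available. Z-scores were averaged across arrays of the same protein sequence at different concentrations or buffers and across linkers.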

[2] = target: Fuc(a1-2)Gal(b1-4)Glc6S
Procedure, shortened: as §1

[3] = target: Fuc(a1-2)Gal(b1-4)GlcNAc
Procedure, shortened: as §1

[4] = target: Fuc(a1-2)Gal(b1-4)GlcNAc(b1-2)Man(a1-3)[Fuc(a1-2)Gal(b1-4)GlcNAc(b1-2)Man(a1-6)]Man(b1-4)GlcNAc(b1-4)GlcNAc
Procedure, shortened: as §1

[5] = target: Fuc(a1-2)Gal(b1-4)GlcNAc(b1-3)Gal(b1-4)GlcNAc
Procedure, shortened: as §1

[6] = target: Fuc(a1-2)Gal(b1-4)GlcNAc(b1-3)Gal(b1-4)GlcNAc(b1-3)Gal(b1-4)GlcNAc
Procedure, shortened: as §1

[7] = target: Fuc(a1-2)Gal(b1-4)GlcNAc(b1-3)[Fuc(a1-2)Gal(b1-4)GlcNAc(b1-6)]GalNAc
Procedure, shortened: as §1

[8] = target: Fuc(a1-2)Gal(b1-4)GlcNAc6S
Procedure, shortened: as §1

[9] = target: Fuc(a1-2)Gal(b1-4)[Fuc(a1-3)]GlcNAc
Procedure, shortened: as §1

[10] = target: Fuc(a1-2)Gal6S(b1-4)Glc6S
Procedure, shortened: as §1

[11] = target: Fuc(a1-2)[Gal(a1-3)]Gal(b1-3)GlcNAc(b1-2)Man(a1-3)[Fuc(a1-2)[Gal(a1-3)]Gal(b1-3)GlcNAc(b1-2)Man(a1-6)]Man(b1-4)GlcNAc(b1-4)GlcNAc
Procedure, shortened: as §1

[12] = target: Fuc(a1-2)[Gal(a1-3)]Gal(b1-4)GlcNAc(b1-2)Man(a1-3)[Fuc(a1-2)[Gal(a1-3)]Gal(b1-4)GlcNAc(b1-2)Man(a1-6)]Man(b1-4)GlcNAc(b1-4)[Fuc(a1-6)]GlcNAc
Procedure, shortened: as §1

[13] = target: Fuc(a1-2)[Gal(a1-3)]Gal(b1-4)[Fuc(a1-3)]Glc
Procedure, shortened: as §1

[14] = target: Fuc(a1-2)[Gal(a1-3)]Gal(b1-4)[Fuc(a1-3)]GlcNAc(b1-3)GalNAc
Procedure, shortened: as §1

[15] = target: Fuc(a1-2)[GalNAc(a1-3)]Gal
Procedure, shortened: as §1

[16] = target: Fuc(a1-3)GlcNAc
Procedure, shortened: as §1

[17] = target: Fuc(a1-3)[Gal(b1-4)]GlcNAc(b1-4)Gal(b1-4)[Fuc(a1-3)]GlcNAc(b1-4)Gal(b1-4)[Fuc(a1-3)]GlcNAc
Procedure, shortened: as §1

[18] = target: Gal(a1-3)Gal(b1-4)GlcNAc(b1-3)GalNAc
Procedure, shortened: as §1

[19] = target: Gal(a1-3)Gal(b1-4)[Fuc(a1-3)]GlcNAc(b1-2)Man(a1-3)[Gal(a1-3)Gal(b1-4)[Fuc(a1-3)]GlcNAc(b1-2)Man(a1-6)]Man(b1-4)GlcNAc(b1-4)GlcNAc
Procedure, shortened: as §1

[20] = target: Gal(a1-6)Glc
Procedure, shortened: as §1

[21] = target: Gal(b1-3)GalNAc
Procedure, shortened: as §1

[22] = target: Gal(b1-3)GlcNAc(b1-3)Gal(b1-4)Glc
Procedure, shortened: as §1

[23] = target: Gal(b1-3)[Fuc(a1-4)]GlcNAc(b1-3)Gal(b1-4)[Fuc(a1-3)]GlcNAc
Procedure, shortened: as §1

[24] = target: Gal(b1-4)GlcNAc(b1-2)Man(a1-3)[Gal(b1-4)GlcNAc(b1-2)Man(a1-6)]Man(b1-4)GlcNAc(b1-4)[Fuc(a1-6)]GlcNAc
Procedure, shortened: as §1

[25] = target: Gal(b1-4)GlcNAc(b1-2)[Gal(b1-4)GlcNAc(b1-4)]Man(a1-3)[GlcNAc(b1-4)][Gal(b1-4)GlcNAc(b1-2)[Gal(b1-4)GlcNAc(b1-6)]Man(a1-6)]Man(b1-4)GlcNAc(b1-4)GlcNAc
Procedure, shortened: as §1

[26] = target: Gal(b1-4)GlcNAc(b1-2)[Gal(b1-4)GlcNAc(b1-6)]Man(a1-6)[Gal(b1-4)GlcNAc(b1-2)Man(a1-3)]Man(b1-4)GlcNAc(b1-4)GlcNAc
Procedure, shortened: as §1

[27] = target: Gal(b1-4)GlcNAc(b1-2)[Gal(b1-4)GlcNAc(b1-6)]Man(a1-6)[GlcNAc(b1-4)][Gal(b1-4)GlcNAc(b1-2)Man(a1-3)]Man(b1-4)GlcNAc(b1-4)GlcNAc
Procedure, shortened: as §1

[28] = target: Gal(b1-4)GlcNAc(b1-3)Gal(b1-3)GlcNAc
Procedure, shortened: as §1

[29] = target: Gal(b1-4)GlcNAc(b1-3)GalNAc
Procedure, shortened: as §1

[30] = target: Gal4S(b1-4)GlcNAc
Procedure, shortened: as §1

[31] = target: GalNAc(a1-3)GalNAc(b1-3)Gal(a1-4)Gal(b1-4)GlcNAc
Procedure, shortened: as §1

[32] = target: GalNAc(b1-3)Gal(a1-6)Gal(b1-4)Glc
Procedure, shortened: as §1

[33] = target: GlcNAc(a1-6)Gal(b1-4)GlcNAc
Procedure, shortened: as §1

[34] = target: Kdn(a2-3)Gal(b1-4)GlcNAc
Procedure, shortened: as §1

[35] = target: Neu5Ac(a2-3)Gal(b1-4)[Fuc(a1-3)]GlcNAc(b1-3)Gal
Procedure, shortened: as §1

[36] = target: Neu5Ac(a2-3)Gal(b1-4)[Fuc(a1-3)]GlcNAc(b1-3)Gal(b1-4)GlcNAc
Procedure, shortened: as §1

[37] = target: Neu5Ac(a2-6)Gal(b1-4)GlcNAc(b1-2)Man(a1-3)[Neu5Ac(a2-6)Gal(b1-4)GlcNAc(b1-2)Man(a1-6)]Man(b1-4)GlcNAc(b1-4)GlcNAc
Procedure, shortened: as §1

[38] = target: Neu5Gc(a2-6)Gal(b1-4)GlcNAc
Procedure, shortened: as §1

B1: CV-2L (Chromobacterium violaceum), Q7NX84 (protein)
chain: MAQQGVFTLPARINFGVTVLVNSAATQHVEIFVDNEPRAAFSGVGTGDNNLGTKVINSGSGNVRVQITANGRQSDLVSSQLVLANKLNLAVVGSEDGTDMDYNDSIVILNWPLG
glycan array binding signal (z-score) [1]: 0.156 | glycan array binding signal (z-score) [2]: 4.43 | glycan array binding signal (z-score) [3]: 5.39 | glycan array binding signal (z-score) [4]: 5.17 | glycan array binding signal (z-score) [5]: 5.68 | glycan array binding signal (z-score) [6]: 5.57 | glycan array binding signal (z-score) [7]: 5.71 | glycan array binding signal (z-score) [8]: 5.42 | glycan array binding signal (z-score) [9]: 0.928 | glycan array binding signal (z-score) [10]: 4.37 | glycan array binding signal (z-score) [11]: -0.292 | glycan array binding signal (z-score) [12]: -0.257 | glycan array binding signal (z-score) [13]: -0.019 | glycan array binding signal (z-score) [14]: -0.294 | glycan array binding signal (z-score) [15]: -0.2 | glycan array binding signal (z-score) [16]: 1.49 | glycan array binding signal (z-score) [17]: -0.252 | glycan array binding signal (z-score) [18]: -0.341 | glycan array binding signal (z-score) [19]: -0.319 | glycan array binding signal (z-score) [20]: -0.347 | glycan array binding signal (z-score) [21]: -0.341 | glycan array binding signal (z-score) [22]: -0.304 | glycan array binding signal (z-score) [23]: 0.831 | glycan array binding signal (z-score) [24]: -0.275 | glycan array binding signal (z-score) [25]: -0.334 | glycan array binding signal (z-score) [26]: -0.307 | glycan array binding signal (z-score) [27]: -0.316 | glycan array binding signal (z-score) [28]: -0.343 | glycan array binding signal (z-score) [29]: -0.342 | glycan array binding signal (z-score) [30]: -0.355 | glycan array binding signal (z-score) [31]: -0.306 | glycan array binding signal (z-score) [32]: -0.338 | glycan array binding signal (z-score) [33]: -0.342 | glycan array binding signal (z-score) [34]: -0.31 | glycan array binding signal (z-score) [35]: -0.337 | glycan array binding signal (z-score) [36]: -0.308 | glycan array binding signal (z-score) [37]: -0.336 | glycan array binding signal (z-score) [38]: -0.326

— the supplement of paper PMC8728848
